GBA activity up = GBA activity enhancers in patient fibroblasts, primary screen, cell-based; L444P Gaucher fibroblasts, 4-MU-glucoside fluorescence, 3 days; AID 784, 2007; Lysosomal acid glucosylceramidase (Homo sapiens), P04062; 0.44% of 30,000 active; activation, % at 10 µM; in the data active means activation above about 65%
Target sequence (P04062 whole entry L483P): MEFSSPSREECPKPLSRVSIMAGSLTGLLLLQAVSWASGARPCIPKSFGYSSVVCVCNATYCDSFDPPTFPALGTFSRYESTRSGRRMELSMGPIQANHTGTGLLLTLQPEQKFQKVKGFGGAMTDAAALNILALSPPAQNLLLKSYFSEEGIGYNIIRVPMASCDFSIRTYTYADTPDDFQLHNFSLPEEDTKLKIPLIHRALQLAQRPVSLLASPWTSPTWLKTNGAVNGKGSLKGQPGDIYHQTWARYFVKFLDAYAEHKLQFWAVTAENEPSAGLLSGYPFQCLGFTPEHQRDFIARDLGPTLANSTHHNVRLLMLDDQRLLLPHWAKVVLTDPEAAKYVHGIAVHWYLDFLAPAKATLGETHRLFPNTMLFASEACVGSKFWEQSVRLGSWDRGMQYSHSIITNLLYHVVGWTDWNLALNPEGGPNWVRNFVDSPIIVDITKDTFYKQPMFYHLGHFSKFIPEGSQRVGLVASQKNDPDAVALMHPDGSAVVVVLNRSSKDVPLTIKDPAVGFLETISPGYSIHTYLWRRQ
Large screens that a line does not name were inactive. This excerpt belongs to a sample that is enriched for hits.

O=C1CCCCCN1CP(=O)(O)CN1CCOCC1	none
CCN1C(=O)NC(c2cc(Br)ccc2OC)C(C(=O)OC)=C1C (stereo unspecified)	none
COc1ccccc1NC(=O)C1=C(C)Nc2ncnn2C1c1ccccc1C (stereo unspecified)	none
CCn1cc(C(=O)N2CC(C)CC(C)C2)c(=O)c2cc(S(=O)(=O)N3CCOCC3)ccc21 (stereo unspecified)	none
Cc1cnc(C(=O)Nc2ccccc2-c2ccc(C)o2)cn1	none
CC(C)(C)NC(=O)CSc1nncn1NCc1ccccc1	GBA activity up 68
NC(=O)c1cnn2c(C(F)(F)F)cc(-c3ccc(F)cc3)nc12	none
COc1ccc(OC)c(N(CC(=O)Nc2ccc3c(c2)OCO3)S(=O)(=O)c2ccccc2)c1	none
COc1ccccc1NCCC(=O)OCC(=O)Nc1ccc(Cl)cn1	none
O=c1c2cc(Cl)ccc2nc2ccc(N3CCCC3)nn12	none
COCCNC(=O)c1cn(C)c(=O)c2cc(OC)c(OC)cc12	none
CCOC(=O)c1oc2c(CN3CCCCC3C)c(O)ccc2c(=O)c1-c1ccc(OC)c(OC)c1 (stereo unspecified)	none
Cc1ccc(NC(=O)CN(C)S(=O)(=O)c2cccc3nsnc23)cc1Cl	none
Cc1cc2ccccc2c(=O)n1CC(=O)NC1CCCCCC1	none
COc1cc2c(C(=O)NCCCN3CCN(c4cccc(Cl)c4)CC3)cn(C)c(=O)c2cc1OC	GBA activity up 85
Cc1ccc(C)c(OCC(=O)Nc2nonc2NC(=O)COc2cc(C)ccc2C)c1	none
Cc1cccc(NC(=O)c2cnc3n(c2=O)CCS3)c1	none
CCOc1ccccc1C1C(C(=O)Nc2ccccc2OC)=C(C)Nc2nnnn21 (stereo unspecified)	GBA activity up 153
Cc1cc(NC(=O)CSc2nc3ccccc3[nH]2)no1	GBA activity up 100
CCOC(=O)COc1ccc(-c2nnc(-c3ccccc3)o2)cc1	GBA activity up 78
COc1ccccc1C(=O)Nn1cnc2ccccc2c1=O	none
O=C1C(Cl)=C(NCC2CCCO2)C(=O)N1CCc1ccccc1 (stereo unspecified)	none
OC(COCC1CC=CCC1)Cn1cnc2ccccc21 (stereo unspecified)	GBA activity up 151
CCCCN(C)C(=O)c1oc2ccc(S(=O)(=O)N3CCCCCC3)cc2c1C	none
COC1=C(OC)c2ccccc2C(C(=O)O)N/C1=C(/C)Nc1ccncc1 (stereo unspecified)	none
CCCn1c(SCC(=O)N2CCCCC2)nnc1-c1ccco1	none
CCOC(=O)c1ccccc1NC(=O)c1ccc(Cl)c(S(=O)(=O)N2CCOCC2)c1	none
O=C(COC(=O)c1ccc[nH]c1=O)NCC1CCCO1 (stereo unspecified)	none
O=S(=O)(NC1c2cccc3cccc(c23)C1N1CCN(CCO)CC1)c1ccccc1 (stereo unspecified)	none

Source: PubChem (The Scripps Research Institute Molecular Screening Center)
